The record followed here is the supplement of paper PMC6555819.

This assay has as its system LXRb homodimer (NR concentration 270 nM). In words: PBM binding z-score (relative to random genomic background probes); higher = stronger binding; sequences stand for … in GC…GCGATTGACAGCGTAGAATGAAGG
The method, boiled down:
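Ligand-free nuclear receptor dimers were applied to custom Agilent 4×180K protein-binding microarrays whose double-stranded probes carried direct-repeat seeds, single-nucleotide variants, half-site ablations and random human genomic background sequences in 34-nt variable regions. Incubation lasted 1 h. Binding z-scores were computed against the random background probes from regression-normalized fluorescence.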
The sequence GCAGACAGGTGAAACGCAGATAACTCAGGGTGGC displayed a PBM binding z-score of -0.813. The result for AGAATGAGGTTAAGATCACGGAAACAGAATACAT reads 0.115. Then ATCGAAAGGTCGTAGGTGAGTATACCCACCCGAA, with 0.812. Then CCTATTAGTCGACCATAAGGGCAACCGAAGCTCG, with 0.406; and ACAGACAGGTGATGGAGGTAACTCAGGCTATCAT, with -0.598; and TCTAGCAGGCCAGAGGGTCACTCCAGAGGTACGG, with -0.995.

AGAACTAGGGCACGCTGAGTTGATAGCAGAGTAG returned a PBM binding z-score of -0.896. The sequence CGTCAAAGTTCAAGGTAACTTAACAGAAAGCAGC gave a PBM binding z-score of 0.919. Sequence CCTAGCAGGCCAAACTGGGTCACTCAAGGCTTGA came in with a PBM binding z-score of -0.564. Consider TAAATGAGGTTATAAGATCAGGGAACGTTGCAAA, for which the PBM binding z-score amounted to 0.646.

Turning to CCTACTGGGCCACGAAAGGTCATTAATTCAGTGA, the PBM binding z-score was found to be 0.358. Consider GCTGCTAGGTCAACTGATGGACAGCTAAAGCTCG, for which the PBM binding z-score amounted to 0.0379. Regarding AATCGGAGGACAAAGGTCAGAGCTACGCCAGTGA, the PBM binding z-score was 0.469. The result for TCGAGTAGGTTAGTCGGGGCATTCAGCCAACATA reads -0.855; that for TCATATAGGTAAACAGGTGAAATTCCGTAAGTTA, -0.0512.

In turn, CGAACTAGGTCATCCAGGACAGTGAGTACATTGA had a PBM binding z-score of 0.24. Then ATACCAAGGTGATCGTGAGGTCGCTGATACTAAC, with -0.474. The sequence TCGAGTAGGTTCGTCGGGGCATTCAGCCAACATA gave a PBM binding z-score of -0.765. The result for TAGCCTAGGTCAGATAGGGCCAGTATACGCTATA reads -0.375; that for CAAACTAGGTCACCGGAAGGTCACAGTCCGCATG, 1.26; that for CACACTAGGTCAAGGTCAAAGTCGGTTTGTGCCA, 2.5. For ACTATTAGTTGAGACGAGGGCAACCAATAGGTTG, the PBM binding z-score is -0.0545. Then ATATGTAGGGTAGCTGGGGTCATTCAGACTAGGC, with 1.68; and CCGAGTAGGATATGGGGCATTCAGGCAACGGTGA, with -0.496; and ATCGACAGGTCGTGAGGTGAGTATACAGAAAGGC, with 0.0816. Turning to GCGTCTGGGGCATCAGCAGGTTACCATAACTTAA, the PBM binding z-score is -0.962. For the sequence CCGACTGGGGCAAGGCTACCATAACGCACAGCCA, the PBM binding z-score was -1.05. Regarding CAAACTAGGTCACCGGTAGGTCAAAGTCCGCATG, the PBM binding z-score is 0.66.

With TCTTGTAGATCAGCAGTTTAAGAAAGCTGGCCAA, the PBM binding z-score is -0.0391. In turn, CAGCCTAGGTCAGGCCCAGTATAGGAGGAACGTT returned a PBM binding z-score of -0.815. The result for ATATATAGGTTAGCTGGGGTCATTCAGACTAGGC reads 2.03; that for GCTTACGGTTCAAAGGTTATAGCATGAATAGAAT, -0.0859; that for AGAATGAGGTTACCGAAGATCAGGGAAACGCTTG, -0.522.

Regarding AGAATGAGGTTATCCGTAGATCAGGGAAGAAAGT, the PBM binding z-score is -0.253. Then TGAATGAGGTTAAAGATCAGGGAACGTGGCGTCG, with 0.375; and AGAATGAGGGTATTAAGATCAGGGAATTGCGGTC, with 0.211. CTACCAACGTGAACAAGGTCGTTGATTACTATTC displayed a PBM binding z-score of 0.184. The result for ACTAGTCGGTCAGCTGAGGTCACACACAATTCGG reads 1.32; that for CCTTGGAGGACAGAAGGTCAGAGCTGTCCGCTTT, -0.609; that for TGTCAAGGTTCAAAGGTAACGTAAGTATCCACAC, 0.581.
